Source: PubChem BioAssay (National Center for Advancing Translational Sciences (NCATS))
An excerpt weighted towards active compounds, which were near 18% of everything screened.
LDHA block: qHTS assay for inhibitors of human lactate dehydrogenase; L-lactate dehydrogenase A chain (Homo sapiens), P00338; purified LDHA, NADH/diaphorase-resazurin fluorescence; stronger effect = lower value; activity change, % (values are at about 110 or 230 µM); 0.15% of 480,000 active; in the data active means activity change below about -30%; inconclusive means mostly about -25% to -30%;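 further: plate controls were DMSO wells for no effect and wells without enzyme for full effect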
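Human LDH5 at 2 nM final in Tris HCl pH 7.4 with 0.06 mM NADH and 0.2 mM pyruvate, reacted 5 minutes at room temperature. Remaining NADH coupled via diaphorase/resazurin; resorufin fluorescence read at 0 and 20 minutes, normalized to enzyme-free and DMSO wells.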
DT40 TDP1 CPT: qHTS for Inhibitors of human tyrosyl-DNA phosphodiesterase 1 (TDP1): qHTS in cells in presence of CPT | Potency, µM (highest dose often 46.2 µM), for inactives: at the highest dose activity change, negative = growth inhibition, actives largely listed as inhibitors | 12% of 420,000 active | chicken DT40 Tdp1-/-;hTDP1 cells + 20 nM CPT, ATP luminescence, 48 h | AID 686979, 2013; further: potency means the concentration at half of the fitted maximal effect; nearly all actives have a fitted effect of over 55% in size
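Cell growth measured by CellTiter-Glo luminescence after a minimum 48 h, 37 C compound exposure with 20 nM CPT in Tdp1-knockout DT40 cells stably expressing hTDP1, seeded 400/well; qHTS titration format.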
IL1B secr inh: qHTS for Inhibitors of Inflammasome Signaling: IL-1-beta AlphaLISA Primary Screen; THP-1 LPS/ATP IL-1B secretion, AlphaLISA, 16 h; stronger effect = lower value; activity change, % at 57.5 µM; 4.7% of 360,000 active; in the data active means activity change below about -50%; inconclusive means mostly about -30% to -49%
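THP-1 cells pretreated 1 hr with compounds (up to 57.5 uM final), then stimulated with LPS (250 ng/mL final) plus ATP (1.25 mM final); secreted IL-1B measured by AlphaLISA after 16 hr, decreased signal indicating inhibition.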
Gal4-VP16 FLuc: VP16 counterscreen qHTS for inhibitors of ROR gamma transcriptional activity; Drosophila S2 Gal4-VP16 UAS-luciferase, luminescence, 20 h; Potency, µM (top dose mostly 53.6 µM), without a hit: at the top dose activity, negative = inhibition, actives largely listed as inhibitors; 3.5% of 310,000 active; AID 2546, 2010;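 further: Gal4-VP16 expression switched on by copper sulfate through the metallothionein promoter; potency means the concentration at half of the fitted maximal effect; nearly all actives have a fitted effect of over 50% in size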
RORg inh: qHTS for inhibitors of ROR gamma transcriptional activity; Nuclear receptor ROR-gamma (Mus musculus), P51450; Drosophila S2 Gal4-RORgamma UAS-luciferase reporter, 20 h; Potency, µM (series often up to 53.6 µM), without a hit: at the highest dose activity change, negative = inhibition, most hits filed as inhibitors; 5.4% of 310,000 active; AID 2551, 2010; further: potency means the concentration at half of the fitted maximal effect; nearly all actives have a fitted effect of over 60% in size
Target sequence (P51450 whole entry, looked up, the tested form may be a part): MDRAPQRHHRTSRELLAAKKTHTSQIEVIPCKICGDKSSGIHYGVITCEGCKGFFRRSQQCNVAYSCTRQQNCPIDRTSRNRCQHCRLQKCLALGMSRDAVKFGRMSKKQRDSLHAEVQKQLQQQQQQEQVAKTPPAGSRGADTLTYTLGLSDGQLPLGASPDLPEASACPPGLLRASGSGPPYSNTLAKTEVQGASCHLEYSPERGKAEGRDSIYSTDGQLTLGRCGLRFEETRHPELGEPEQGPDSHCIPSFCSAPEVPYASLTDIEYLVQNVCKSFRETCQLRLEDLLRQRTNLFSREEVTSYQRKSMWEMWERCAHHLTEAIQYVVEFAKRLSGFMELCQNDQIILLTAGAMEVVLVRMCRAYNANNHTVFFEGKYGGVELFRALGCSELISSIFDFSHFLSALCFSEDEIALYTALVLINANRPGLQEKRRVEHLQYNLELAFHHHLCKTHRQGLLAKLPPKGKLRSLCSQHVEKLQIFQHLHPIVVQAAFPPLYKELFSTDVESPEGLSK
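A Gal4/UAS one-hybrid system in insect cells: metallothionein-promoter Gal4–ROR gamma fusion plus Photinus luciferase reporter. Copper sulfate 700 uM final, 20 hr ambient incubation, luminescent detection after 10 min with reagent.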
TDP1 cell noCPT: qHTS for Inhibitors of human tyrosyl-DNA phosphodiesterase 1 (TDP1): qHTS in cells in absence of CPT. DT40 Tdp1-/- hTDP1 cells, no CPT, ATP luminescence, 48 h. Potency, µM (top dose mostly 46.2 µM), for inactives: at the highest dose activity change, negative = growth inhibition, usual class: inhibitors. 15% of 420,000 active. AID 686978, 2013; further: potency means the concentration at half of the fitted maximal effect; nearly all actives have a fitted effect of over 55% in size
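Cells were dispensed at 400 per well, compounds added by pin tool, plates incubated ≥48 hr at 37 °C, then CellTiter-Glo added for 30 min at room temperature before luminescence reading. Line: DT40 Tdp1-/- complemented with hTDP1; camptothecin omitted.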
The depositor's hits bear a star; i = inactive; ? = inconclusive; . = no result shown; [ ] = another dose, or the depositor's remark. Unless noted, the call rests on the fitted dose curve; in most records, active means well fitted curve in the direction sought with a large enough effect; inconclusive means small, poorly fitted or top-dose-only effect, or another doubt; inactive means no such curve, though single readings can be large; an effect the other way counts as inactive or inconclusive. Unless noted, on the % scale 0 is the no-effect control and ±100 the full control effect.

SMILES | LDHA block | DT40 TDP1 CPT | IL1B secr inh | Gal4-VP16 FLuc | RORg inh | TDP1 cell noCPT
CC1(c2ccccc2)CC(C)(C)N2C(=O)/C(=C3\SC(=S)NC3=O)c3cccc1c32 (stereo not drawn) | -3 | 23µM* | 22 | -6% | -19% | 15µM*
CN(Cc1ccccc1)C(=O)c1[nH]cnc1C(=O)NCCCCCNC(=O)OC(C)(C)C | -3 | ? | -3 | . | . | 18µM*
O=C(NC1CCCCC1)c1ccc([N+](=O)[O-])o1 | -1 | ? | . | -3% | -18% | ?
COc1ccc(OC)c(NC(=O)CN2C(=O)CSc3ccc(S(=O)(=O)N4CCCC4)cc32)c1 | -2 | -30% | -18 | -8% | 1% | -21%
CCCC(=O)C1=C(O)C(C(=O)OC)C(C)(C)CC1=Nc1ccc(OC)cc1 (stereo not drawn) | 0 | ? | -15 | -12% | 7% | 21µM*
Cc1ccn2c(C(=O)N/N=C\c3cccs3)c(C)nc2c1 | 3 | -11% | 18 | 1%[0.365 µM] | ? | -20%
NC(=O)c1cc2ccccc2oc1=NCc1ccccc1 | -3 | -10% | -26 | 15% | -1% | -20%
Cc1cc(OCC(O)CN2CCc3ccccc3C2)ccc1Cl (stereo not drawn) | 0 | -7% | -62* | ? | -28% | ?
COc1ccc(/C=C/C(=O)OC2CCCCC2CN(C)C)cc1 (stereo not drawn) | -5 | 0% | ? | 0% | -10% | -5%
CC(=C/c1ccccc1)/C=N/Nc1ccc(Cl)cc1 | 2 | . | . | . | . | .
Cc1ccc(C(=O)NC(=S)c2c(C)cc3ccccn23)cc1 | -2 | ? | -12 | . | . | ?
CC1=C(C(=O)Nc2ccccc2C)C(c2ccc(C(C)(C)C)cc2)NC(=S)N1 (stereo not drawn) | 1 | . | . | . | . | .
N#Cc1ccc(CN2CC3(CCN(C(=O)c4cc(C(F)(F)F)cc(C(F)(F)F)c4)CC3)C2)cc1 | . | 21µM* | . | ? | 11% | 10µM*
O=C(NCc1ccccc1)c1cc2ccc3cccnc3c2[nH]1 | -1 | ? | . | . | . | ?
Nc1nn(-c2ccccc2)c(N)c1N=Nc1ccccc1 | 3 | 4.1µM* | 15 | 0% | -12% | 4.6µM*
O=C(O)c1ccc(COc2ccccc2/C=N/O)cc1 | 0 | . | . | . | . | .
COc1cc(CN2CCCC(N3CCN(c4ccc(F)cc4)CC3)C2)ccc1F (stereo not drawn) | 0 | 21µM* | -21 | -3% | -42% | ?
CC(C)NC(=O)NC(=O)C(C)N(C)Cc1ccc(F)cc1 (stereo not drawn) | -1 | . | . | . | . | .
CCOC(=O)c1c(C)n(C)c2cc(OCCN(CC)CC)ccc12 | -2 | 1% | -55* | 6% | 9% | 0%
C=CCC[C@H](Cc1ccc(F)cc1)C(=O)OC[C@@H](NC(=O)[C@@H](CC=C)CC(=O)N(CCO)Cc1ccccc1)C(C)(C)C | 8 | 26µM* | ? | . | . | ?
O=S1CCN(c2nc(C3CC3)nc3sc4c(c23)CCCC4)CC1 | 6 | . | . | . | . | .
c1ccc(C(Nc2ccc3nnnn3n2)c2ccccn2)cc1 (stereo not drawn) | -1 | . | . | . | . | .
Cc1cc2cc(CN(CC3CCCO3)C(=S)NCc3ccco3)c(=O)[nH]c2cc1C (stereo not drawn) | -4 | ? | -75* | -10% | 34% | 16µM*
OCc1nc2ccccc2n1CC(O)COc1ccccc1 (stereo not drawn) | -3 | -16% | -23 | 0% | -11% | -15%
O=[N+]([O-])c1ccc(N/N=C/c2c[nH]c3ccccc23)c(S(=O)(=O)Nc2ccc(Cl)cc2)c1 | 8 | ? | -7 | ? | 18% | 23µM*
SMILES | LDHA block | DT40 TDP1 CPT | IL1B secr inh | Gal4-VP16 FLuc | RORg inh | TDP1 cell noCPT
CSc1ccc(-c2nc3cccc(C)n3c2Nc2ccc3c(c2)OCO3)cc1 | 2 | ? | . | . | . | 18µM*
CCn1c(C)c(C)c2cc(C(=O)NCc3cccc(C)c3)ccc21 | 4 | 23µM* | . | . | . | ?
CC(C)(C)OC(=O)[C@H]1[C@H](c2ccc([N+](=O)[O-])cc2)C2(C(=O)c3ccccc3C2=O)C2c3ccccc3C=NN21 (stereo partly drawn) | 2 | ? | -27 | -3% | 43% | 18µM*
Fc1ccc2[nH]c3c(c2c1)CN(C(=S)NCc1ccccc1)CC3 | -6 | -18% | -89* | 6% | 4% | ?
CCC(C)c1ccccc1NC(=O)Cn1nc(C(=O)O)c2ccccc2c1=O (stereo not drawn) | 1 | . | . | . | . | .
O=C(c1cc2ccccc2[nH]1)N(Cc1cccs1)C1CC1 | 0 | . | . | . | . | .
O=C(C[n+]1cc(-c2ccc(Cl)c(Cl)c2)n2c1CCC2)OCc1ccccc1 | 2 | -13% | i | -3% | 9%[10 µM] | -14%
COc1cc(C)ccc1OCCOc1cc(C)ccc1Cl | -8 | ? | -13 | -5% | 28% | ?
N#Cc1ccccc1CNc1cccc(Cl)c1F | 6 | . | . | . | . | .
Cc1ccc(Cn2nnc(C(=O)Nc3cccc(C)c3C)c2N)cc1 | -2 | ? | -6 | 6% | 24% | 21µM*
O=C(CCc1ccccc1)N1N=C(c2ccncc2)CC1(O)C(F)(F)F (stereo not drawn) | -3 | ? | 18 | 1% | -3% | ?
Nc1nc(N)c2cc(Sc3ccc(Cl)cc3)ccc2n1 | -10 | 3.7µM* | ? | . | . | 1µM*
CCn1c(=O)c2c(cnn2C)c2ccccc21 | 3 | 7.3µM* | -5 | -3% | -9% | ?
CC(C)Cc1ccc(CN2CCCC(NC(=O)c3nn(C)c(=O)c4ccccc34)C2)cc1 (stereo not drawn) | 2 | ? | -13 | . | . | ?
CCOC(=O)C1=C(C)N(C)C(C)=C(C(=O)OCC)C1c1ccc(C(=O)OC)cc1 | -3 | ? | ? | 2% | -20% | 15µM*
CC(C)c1ccc(CNCCN2CCCC2)cc1 | 8 | . | . | . | . | .
N#Cc1ccc(C(C(=O)NC2CCCCC2)n2c(=O)c(-c3ccccc3)nc3ccccc32)cc1 (stereo not drawn) | -6 | ? | -15 | . | . | ?
CN(Cc1ccccn1)Cc1cn(Cc2ccccc2)nc1-c1ccc2c(c1)OCO2 | 4 | -27% | ? | -18% | -33% | 23µM*
